This note sets out measurements from PubChem BioAssay (NCATS).

Records with an inconclusive call do not appear. A call without a number means that no potency is given here. Calls of active or inactive are those of the source. Calls follow the shape of the dose curve; as a rule, active = well fitted curve in the direction sought with a large enough effect; inconclusive = small, poorly fitted or top-dose-only effect, or another doubt; inactive = no such curve, though single readings can be large; an effect the other way counts as inactive or inconclusive.

The nature of the first assay: Identifying Small Molecule Inhibitors of Pancreatic Cancer Stem Cells (SN12C, Adherent) (AID 1259358).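 Also: potency is read from the fitted curve at half-maximal effect; cell survival measured after 48 h of compound exposure.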 The following applies: viability/growth inhibition. An outline of the steps:
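Viability is scored by CellTiter-Glo luminescence 48 h after dosing, expressed as percent activity against vehicle and no-cell references. Spheroid formats rely on cells cultured 14 days in stem cell media beforehand.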
`COc1cc2c(cc1O)CC[C@@H]1[C@@H]2CC[C@]2(C)[C@@H](O)CC[C@@H]12`: the Potency is 2350 nM (active).

Turning to `COc1cccc2c1C(=O)c1c(O)c3c(c(O)c1C2=O)C[C@@](O)(C(=O)CO)C[C@@H]3O[C@H]1C[C@H](N)[C@H](O)[C@H](C)O1`, the Potency is 3320 nM (active).

Consider `Nc1ccn([C@@H]2O[C@H](CO)[C@@H](O)C2(F)F)c(=O)n1`, for which the Potency was 54 nM (active).

A further assay is described as follows: P-glycoprotein substrates identified in KB-3-1 adenocarcinoma cell line, qHTS therapeutic library screen (AID 1346986). Also: nearly all actives have a fitted effect of over 60% in size. The following applies: KB-3-1 parental cells viability, CellTiter-Glo, 72 h; at 44.5 µM (top of the series). An outline of the steps:
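72 h cell-killing screen, 500 cells/well, CellTiter-Glo luminescence. Paired lines KB-3-1/KB-8-5-11; P-gp dependence checked by tariquidar co-treatment and HEK-293 MDR-19 versus empty-vector cells.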
For orientation: In qHTS, concentration-response curves come from the screen itself.
Consider `CC(=O)OCC(=O)[C@@]1(O)[C@H](C)C[C@H]2[C@@H]3CCC4=CC(=O)C=C[C@]4(C)[C@@]3(F)[C@@H](O)C[C@@]21C`, for which the result was inactive.

`CCCCS(=O)(=O)N[C@@H](Cc1ccc(OCCCCC2CCNCC2)cc1)C(=O)O`: the outcome was inactive.

As for `CC(=O)O[C@]1(C(C)=O)CC[C@H]2[C@@H]3C[C@H](C)C4=CC(=O)CC[C@]4(C)[C@H]3CC[C@@]21C`, the result was inactive.

For `OC[C@H]1O[C@H](O[C@]2(CCl)O[C@H](CCl)[C@@H](O)[C@@H]2O)[C@H](O)[C@@H](O)[C@H]1Cl`, the result was inactive.
